This is an account of results in PubChem BioAssay (NCATS).

SMILES strings stand for the structures. Inconclusive results are not listed. Activity calls are given as the source filed them. Unless noted, calls follow the shape of the full dose curve.

Assay [1] addresses Estrogen receptor (Homo sapiens) (UniProt P03372). The assay can be described thus: qHTS assay for small molecule antagonists of estrogen receptor alpha signaling (AID 588513; active = well fitted curve in the direction sought with a large enough effect in the signal ratio, with a control signal flat, not every such curve was filed as active; the % refers to the signal ratio; also: % is scaled to controls: 0 for no effect and ±100 for the full control effect). The method in brief:
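Beta-lactamase reporter, antagonist mode, HEK 293 GripTite cells; 0.5nM E2 stimulus, 18 h, 37 C; CCF4 dye 2 h RT; fluorescence. IC50 and efficacy from Hill fits, normalized to E2 and DMSO.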
A general note: Quantitative high-throughput screening tests each substance at several concentrations.

The target is the same in assay [2]. Put plainly: qHTS assay for small molecule agonists of estrogen receptor alpha signaling (AID 588514).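 Also: 0% = vehicle only and 100% = reference agonist; nearly all actives have a fitted effect of over 70% in size.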 The method in brief:
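EC50 and efficacy came from Hill fits of beta-lactamase reporter signal (CCF4 dye, 2 h at room temperature) scaled between DMSO and 20 nM 17-beta-estradiol. Agonist mode: HEK293 ER-alpha-UAS-bla cells in charcoal/dextran-stripped serum medium, 18 h compound exposure at 37 C.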

Assay [3] in a line: qHTS assay for small molecule antagonists of peroxisome proliferator-activated receptor delta signaling (AID 588535).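 Also: cells co-treated with a PPAR-delta agonist as stimulator during compound exposure.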 The note with it: HEK293T PPARd-UAS-bla, beta-lactamase FRET ratio, 18 h; 460 nm channel. The method in brief: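 Fluorescence from CCF4-loaded GeneBLAzer PPAR-delta-UAS-bla HEK293T cells (2 hrs RT loading) quantified reporter inhibition after an 18 hr, 37 C compound exposure across a titration.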

The target in assay [4] is Peroxisome proliferator-activated receptor gamma (Homo sapiens) (UniProt P37231). Put plainly: qHTS assay for small molecule agonists of peroxisome proliferator-activated receptor gamma signaling (AID 588536; active = well fitted curve in the direction sought with a large enough effect in the signal ratio, with a control signal flat, not every such curve was filed as active; the % refers to the signal ratio;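 also: 0% = DMSO basal wells and 100% = rosiglitazone at 2 µM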). In outline: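 This is an agonist-mode beta-lactamase reporter assay in HEK293 PPAR-gamma-UAS-bla cells with 1% charcoal/dextran FBS. Compound titrations ran 16 h at 37 C before CCF4 detection. EC50 and efficacy are Hill fits scaled to 2 uM rosiglitazone (100%) and DMSO basal.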
Sequence of Peroxisome proliferator-activated receptor gamma (Homo sapiens) (P37231 whole entry, looked up): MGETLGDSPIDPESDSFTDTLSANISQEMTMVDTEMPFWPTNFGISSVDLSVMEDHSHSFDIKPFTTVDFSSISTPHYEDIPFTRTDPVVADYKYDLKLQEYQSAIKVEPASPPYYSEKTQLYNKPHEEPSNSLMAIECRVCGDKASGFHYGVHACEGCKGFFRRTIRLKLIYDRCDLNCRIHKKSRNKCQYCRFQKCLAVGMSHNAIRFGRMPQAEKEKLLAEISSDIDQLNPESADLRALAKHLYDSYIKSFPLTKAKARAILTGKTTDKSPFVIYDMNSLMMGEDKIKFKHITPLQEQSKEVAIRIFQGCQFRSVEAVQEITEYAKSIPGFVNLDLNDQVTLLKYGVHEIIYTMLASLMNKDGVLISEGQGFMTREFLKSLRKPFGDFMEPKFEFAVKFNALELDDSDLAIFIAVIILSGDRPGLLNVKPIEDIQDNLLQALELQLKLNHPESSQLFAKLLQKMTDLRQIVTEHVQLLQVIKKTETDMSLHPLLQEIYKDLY

Assay [5] has the same target. The assay can be described thus: qHTS assay for small molecule antagonists of peroxisome proliferator-activated receptor gamma signaling (AID 588537; active = well fitted inhibition curve with a large enough effect in the signal ratio, with a control signal flat, not every such curve was filed as active; the % refers to the signal ratio;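 also: reporter cells co-stimulated with 50 nM rosiglitazone agonist during compound treatment; % of control where 0% means no effect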). The method in brief: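 Fluorescence at 460 and 530 nm (405 nm excitation) reported beta-lactamase cleavage of CCF4 after 2 h room-temperature loading. HEK293 reporter cells in 1% charcoal/dextran-treated FBS had received compound and rosiglitazone for 16 h.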

Assay [6] deals with Vitamin D3 receptor (Homo sapiens) (UniProt P11473). The assay can be described thus: qHTS assay for small molecule antagonists of vitamin D receptor signaling (AID 588541).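 Also: receptor activated by calcitriol during compound treatment; series mostly up to about 77 µM; % is scaled to controls: 0 for no effect and ±100 for the full control effect.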 In outline:
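VDR-UAS-bla HEK293T cells in 2% charcoal-stripped FBS were stimulated with 1-alpha,25-dihydroxyvitamin D3 (3 nM final) plus compound for 16 h at 37 C. The beta-lactamase CCF4 readout was normalized to 50 nM agonist and DMSO, and Hill fits gave IC50.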

For assay [7] the target is unchanged. Put plainly: qHTS assay for small molecule agonists of vitamin D receptor signaling (AID 588543).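 Also: 0% = DMSO basal and 100% = reference agonist control.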 In outline:
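β-lactamase reporter, VDR-UAS-bla HEK293T, agonist mode. Cells plated 5 h at 37 °C, compound titration 16 h at 37 °C, CCF4 dye 2 h RT, ratio 460/530 nm. Hill fit → EC50, efficacy vs 50 nM 1α,25-(OH)2D3.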

Assay [8] in a line: qHTS assay for small molecule agonists of retinoid X receptor alpha signaling (AID 588544).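 As to activation: 0% = DMSO basal wells and 100% = reference agonist.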 Conditions: HEK293T RXRa-UAS-bla, beta-lactamase reporter, 18 h; 530 nm emission.
Assay [9] has as its target Retinoic acid receptor RXR-alpha (Homo sapiens) (UniProt P19793). The description is as above.
Assay [10] has as its target Thyroid hormone receptor beta (Homo sapiens) (UniProt P10828). The assay can be described thus: qHTS assay for small molecule agonists of thyroid hormone receptor beta signaling (AID 588545).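 Also: 0% = DMSO only and 100% = 10 nM T3.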 The method in brief: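 Stimulation of a TR-driven beta-lactamase reporter was quantified in GripTite HEK 293 cells. Compound series ran for 18 hrs; curves were normalized to T3 and DMSO controls and fitted to yield EC50.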

Assay [11] in a line: qHTS assay for small molecule antagonists of retinoid X receptor alpha signaling (AID 588546; active = well fitted inhibition curve with a large enough effect in the signal ratio, with a control signal flat, not every such curve was filed as active; the % refers to the signal ratio;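 also: cells stimulated with 9-cis-retinoic acid as agonist; % is scaled to controls: 0 for no effect and ±100 for the full control effect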). The note with it: HEK293T RXRa-UAS-bla, beta-lactamase ratio, antagonist mode; measured here: W530 green channel, cytotoxicity proxy. In outline: (§1)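 Beta-lactamase reporter inhibition, read as CCF4 fluorescence ratio (ex 405, em 460/530 nm) after 2 h at RT. HEK293T UAS-bla cells, 2500/well, were stimulated with 9-cis-RA at 500 or 100 nM final alongside test compound for 18 h at 37 C.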

The target in assay [12] is Retinoic acid receptor RXR-alpha (Homo sapiens) (UniProt P19793). Described as above. The note with it: HEK293T RXRa-UAS-bla, beta-lactamase ratio, antagonist mode. The method in brief: as §1
Sequence of Retinoic acid receptor RXR-alpha (Homo sapiens) (P19793 whole entry, looked up): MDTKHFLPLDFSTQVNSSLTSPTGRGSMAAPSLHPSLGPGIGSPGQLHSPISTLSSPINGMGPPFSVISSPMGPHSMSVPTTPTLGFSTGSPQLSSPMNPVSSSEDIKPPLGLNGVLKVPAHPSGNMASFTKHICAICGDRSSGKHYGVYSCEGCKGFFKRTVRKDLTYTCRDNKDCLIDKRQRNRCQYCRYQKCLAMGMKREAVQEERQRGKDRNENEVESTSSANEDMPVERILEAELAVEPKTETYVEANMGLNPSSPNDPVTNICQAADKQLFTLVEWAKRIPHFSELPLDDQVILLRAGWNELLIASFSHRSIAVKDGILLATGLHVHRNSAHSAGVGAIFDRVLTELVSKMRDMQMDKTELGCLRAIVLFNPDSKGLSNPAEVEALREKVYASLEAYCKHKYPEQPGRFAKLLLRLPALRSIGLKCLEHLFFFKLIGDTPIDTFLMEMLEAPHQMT
Assay [13] in a line: qHTS assay for environmental chemicals that activate the Aryl hydrocarbon Receptor (AhR) signaling pathway (AID 651777; active = well fitted curve in the direction sought with a large enough effect; an effect the other way counts as inactive or inconclusive; also: % of control where 0% means no effect; nearly all actives have a fitted effect of over 15% in size). The note with it: 1A2-DRE human hepatoma cells, luciferase, 24 h; activation: stronger effect = higher value. In outline:
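Induction of CYP1A2 transcription through AhR is detected by luciferase in 1A2-DRE hepatoma cells. Compounds or DMSO act for 24 hr at 37 C before a 30 min One-Glo step at room temperature.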

Assay [14] has as its target Peroxisome proliferator-activated receptor alpha (Homo sapiens) (UniProt Q07869). The assay can be described thus: qHTS assay for small molecule agonists of the peroxisome proliferator-activated receptor alpha (PPARalpha) signaling pathway (AID 651778; active = well fitted curve in the direction sought with a large enough effect; an effect the other way counts as inactive or inconclusive; also: % of control where 0% means no effect). The note with it: PathHunter PPARalpha complementation, chemiluminescence, 6 h; max response: stronger effect = higher value. In outline: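 Enzyme-fragment complementation assay in which ligand-bound PPARalpha translocates and forms an active enzyme that generates chemiluminescence. Cells were plated overnight, exposed to compound for 6 hr at 37 C, and then given detection reagent for 60 min at room temperature.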

The nature of assay [15]: qHTS assay for small molecule agonists of the antioxidant response element (ARE) signaling pathway measured by Nrf2-dependant transcriptional activity - cell viability counter screen (AID 720653; active = well fitted curve in the direction sought with a large enough effect in the repeat runs; an effect the other way counts as inactive or inconclusive; also: % is scaled to controls: 0 for no effect and ±100 for the full control effect). Conditions: ARE-bla HepG2 viability, CellTiter-Glo ATP luminescence, 16 h; max response: stronger effect = lower value. The method in brief:
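ARE-bla HepG2 cells treated with compounds for 16 h at 37C; this counter screen measures viability as intracellular ATP by CellTiter-Glo luminescence after 30 min at room temperature.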

The nature of assay [16]: qHTS assay for cell viability of HEK293 cells (AID 743288; active = well fitted curve in the direction sought with a large enough effect; an effect the other way counts as inactive or inconclusive; also: % is scaled to controls: 0 for no effect and ±100 for the full control effect; nearly all actives have a fitted effect of over 50% in size). Conditions: ATP luminescence (CellTiter-Glo), 18 h; max response: stronger effect = lower value. In outline:
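ATP luminescence (CellTiter-Glo) reports metabolically competent cell number after parental HEK293 cells, 2,000/well, were treated with DMSO-dissolved compounds for 18 h at 37 C; reagent incubation 30 min, room temperature.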

A short description of assay [17]: qHTS assay for cell viability of the p53RE-bla HCT-116 cell line (AID 743292; active = well fitted curve in the direction sought with a large enough effect; an effect the other way counts as inactive or inconclusive; also: % is scaled to controls: 0 for no effect and ±100 for the full control effect; nearly all actives have a fitted effect of over 55% in size). The method in brief: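 In this qHTS counter-screen, metabolically competent p53RE-bla HCT-116 cells were counted via their ATP content. Compounds were applied for 16 h at 37 C and luciferase-coupled luminescence was measured.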
Assay [18] deals with Nuclear receptor subfamily 1 group I member 2 (Rattus norvegicus) (UniProt Q9R1A7). Put plainly: qHTS assay for small molecule activators of the rat pregnane X receptor (rPXR) signaling pathway (AID 651751; call rule not given here; also: 0% is about no effect). The note with it: rPXR reporter cells, luciferase (One-Glo), 24 h.
Sequence of Nuclear receptor subfamily 1 group I member 2 (Rattus norvegicus) (Q9R1A7 whole entry, looked up): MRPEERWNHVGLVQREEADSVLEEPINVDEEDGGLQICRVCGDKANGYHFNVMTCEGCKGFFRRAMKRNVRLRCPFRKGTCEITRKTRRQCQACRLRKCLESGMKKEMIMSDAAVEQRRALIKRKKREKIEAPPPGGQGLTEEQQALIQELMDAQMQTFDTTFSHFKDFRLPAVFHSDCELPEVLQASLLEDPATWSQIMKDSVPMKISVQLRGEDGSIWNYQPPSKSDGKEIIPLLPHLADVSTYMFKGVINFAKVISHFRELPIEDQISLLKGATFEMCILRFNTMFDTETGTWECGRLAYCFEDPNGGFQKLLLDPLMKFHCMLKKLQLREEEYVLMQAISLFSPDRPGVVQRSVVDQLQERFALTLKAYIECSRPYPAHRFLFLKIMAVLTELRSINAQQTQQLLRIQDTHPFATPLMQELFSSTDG
Assay [19] is described as follows: qHTS assay for small molecule activators of the human pregnane X receptor (PXR) signaling pathway (AID 720659; call rule not given here; also: 0% is about no effect).
Assay [20] can be described thus: qHTS assay for small molecule activators of the nuclear factor-kappa B (NF-kB) signaling pathway (AID 651749; active = well fitted activation curve with a large enough effect in the signal ratio; the % refers to the signal ratio; also: series mostly up to about 77 µM; % of control where 0% means no effect). Conditions: NF-kB-bla ME-180 cells, beta-lactamase FRET ratio, 16 h; activation: stronger effect = higher value. In outline: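 In this qHTS format, compounds acting as activators increase NF-kB-driven beta-lactamase in ME-180 cells, measured as disrupted FRET after 16 hr exposure at 37C and 5% CO2.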

Sequence of Peroxisome proliferator-activated receptor alpha (Homo sapiens) (Q07869 whole entry, looked up, the tested form may be a part): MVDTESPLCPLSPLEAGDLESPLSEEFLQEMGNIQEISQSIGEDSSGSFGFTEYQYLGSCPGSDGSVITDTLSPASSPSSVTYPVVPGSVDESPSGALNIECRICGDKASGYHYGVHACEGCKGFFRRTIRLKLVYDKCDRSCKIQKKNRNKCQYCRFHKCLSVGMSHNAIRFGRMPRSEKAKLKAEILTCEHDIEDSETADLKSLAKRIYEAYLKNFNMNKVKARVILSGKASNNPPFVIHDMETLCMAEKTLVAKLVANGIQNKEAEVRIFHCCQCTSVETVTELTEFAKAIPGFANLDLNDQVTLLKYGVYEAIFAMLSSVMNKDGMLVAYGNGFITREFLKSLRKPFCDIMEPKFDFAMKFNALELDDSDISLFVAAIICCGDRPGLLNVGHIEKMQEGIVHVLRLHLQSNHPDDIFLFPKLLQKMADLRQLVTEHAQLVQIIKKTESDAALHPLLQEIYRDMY
Sequence of Estrogen receptor (Homo sapiens) (P03372 whole entry, looked up): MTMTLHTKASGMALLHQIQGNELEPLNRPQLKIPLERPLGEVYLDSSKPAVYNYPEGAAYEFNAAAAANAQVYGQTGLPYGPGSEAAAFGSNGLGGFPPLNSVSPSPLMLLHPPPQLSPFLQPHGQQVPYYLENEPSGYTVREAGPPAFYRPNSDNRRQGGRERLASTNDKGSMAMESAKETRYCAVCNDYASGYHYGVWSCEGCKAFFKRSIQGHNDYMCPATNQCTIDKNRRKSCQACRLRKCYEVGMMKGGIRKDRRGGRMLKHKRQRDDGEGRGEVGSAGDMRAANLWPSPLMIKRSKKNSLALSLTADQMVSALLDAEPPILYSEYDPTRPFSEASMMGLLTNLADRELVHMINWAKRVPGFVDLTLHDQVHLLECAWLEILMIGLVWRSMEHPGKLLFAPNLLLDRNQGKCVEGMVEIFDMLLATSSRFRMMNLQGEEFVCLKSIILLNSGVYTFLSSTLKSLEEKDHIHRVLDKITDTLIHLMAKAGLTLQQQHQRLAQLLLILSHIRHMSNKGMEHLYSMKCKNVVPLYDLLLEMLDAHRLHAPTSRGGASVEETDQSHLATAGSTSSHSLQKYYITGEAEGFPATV
Sequence of Thyroid hormone receptor beta (Homo sapiens) (P10828 whole entry, looked up): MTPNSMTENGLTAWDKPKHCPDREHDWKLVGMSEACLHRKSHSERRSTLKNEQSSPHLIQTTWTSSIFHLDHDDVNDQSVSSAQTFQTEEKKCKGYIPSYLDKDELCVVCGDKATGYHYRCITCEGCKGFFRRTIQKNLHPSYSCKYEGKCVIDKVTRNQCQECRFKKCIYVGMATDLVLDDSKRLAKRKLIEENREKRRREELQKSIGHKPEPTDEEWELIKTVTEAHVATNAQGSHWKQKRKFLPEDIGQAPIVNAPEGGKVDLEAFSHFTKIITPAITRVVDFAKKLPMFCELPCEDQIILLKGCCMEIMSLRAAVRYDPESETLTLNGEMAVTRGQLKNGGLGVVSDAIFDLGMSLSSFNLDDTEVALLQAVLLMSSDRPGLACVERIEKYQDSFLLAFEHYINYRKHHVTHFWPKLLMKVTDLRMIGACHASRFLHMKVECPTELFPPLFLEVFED
Sequence of Vitamin D3 receptor (Homo sapiens) (P11473 whole entry, looked up): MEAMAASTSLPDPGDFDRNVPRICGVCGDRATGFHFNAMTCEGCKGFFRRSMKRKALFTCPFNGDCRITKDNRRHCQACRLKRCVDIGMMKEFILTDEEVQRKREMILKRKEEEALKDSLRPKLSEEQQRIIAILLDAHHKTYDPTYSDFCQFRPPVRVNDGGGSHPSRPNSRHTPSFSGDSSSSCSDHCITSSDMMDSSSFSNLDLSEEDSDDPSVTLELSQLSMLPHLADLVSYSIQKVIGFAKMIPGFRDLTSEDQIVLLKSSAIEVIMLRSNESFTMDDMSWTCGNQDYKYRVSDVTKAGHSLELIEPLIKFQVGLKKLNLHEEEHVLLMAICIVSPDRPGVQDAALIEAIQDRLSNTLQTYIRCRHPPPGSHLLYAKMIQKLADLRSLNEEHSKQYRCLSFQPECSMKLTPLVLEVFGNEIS

Turning to `CC(=O)OC(C)(C)C1CC=C(C)CC1` (stereo unspecified), the Potency result in assay [1], in assay [2], in assay [5], in assay [6], in assay [9] and in assay [10] was “inactive” throughout. In addition, the Potency entry in assay [17] was “inactive”. Moreover, the max response in [3] was -21.5%; in [8], -9.79%; in [11] it was -19.2%; in [12] it was -1.89% (inactive); in [14], -5.04% (inactive); in [15], -6.08% (inactive). The values for the max response in [16] and in assay [18] were -11.3% (inactive) and -1.76% (inactive), respectively. In addition, the compound was called inactive in assay [4], in assay [7] and in assay [19]. The activation in assay [13] was -2.57% (inactive).

Consider `CCCCOCCOCCOCCO`, for which the Potency result in assay [1], in assay [2], in assay [5], in [6], in assay [9] and in assay [10] was “inactive” each time. Besides, the Potency result in [17] was “inactive”. Moreover, the max response in assay [3] is -4.48%; in [8] it was -9.78%; in assay [11], 1.39%; in assay [12], -1.08% (inactive); in assay [14], -1.01% (inactive); in assay [15] it was 5.3% (inactive). For the same compound, the figures for the max response in assay [16] and in assay [18] were -2.85% (inactive) and 2.44% (inactive), respectively. The compound was classed as inactive in assay [4], in assay [7] and in assay [19]. The activation in assay [20] was -0.915% (inactive); in assay [13] it was 1.2% (inactive).

In the case of `Brc1ccc(Br)c(Br)c1`, the Potency entry in assay [1], in assay [2], in assay [5], in assay [6], in [9] and in assay [10] was “inactive” each time. Also, the Potency entry in [17] was “inactive”. For the same compound, the outcome in assay [4], in assay [7] and in [19] was inactive. Besides, the max response in assay [8] was 0.274%; in assay [11] it was -16.3%; in assay [12] it was -14.6% (inactive); in assay [14] it was -4.16% (inactive); in assay [15], -18% (inactive); in assay [16], -15.6% (inactive). Further, the max response in assay [18] was -1.74% (inactive). The activation in assay [20] was -0.374% (inactive); in assay [13] it was 2.73% (inactive).

In the case of `CCCCCCCC(=O)OC`, the Potency entry in [1], in assay [2], in assay [5], in assay [6], in assay [9] and in assay [10] was “inactive” in each case. The Potency entry in [17] was “inactive”. In addition, the max response is 18.8% in assay [3]; 14.7% in [8]; -15% in assay [11]; -8.88% (inactive) in assay [12]; -3.16% (inactive) in assay [14]; 0.0694% (inactive) in assay [15]. Further, the max response in assay [18] was 2.14% (inactive). The compound was called inactive in [4], in assay [7] and in assay [19]. For the same compound, the activation was -1.19% (inactive) in assay [20] and -2.72% (inactive) in [13].

Take `COC(=O)c1ccccc1C(=O)O`: the Potency result in [1], in assay [2], in assay [5], in assay [9], in assay [10] and in assay [17] was “inactive” each time. Besides, the max response in assay [3] was 47.6%; in [8], -12.1%; in [11], -4.92%; in assay [12], -10.2% (inactive); in assay [14], -0.96% (inactive); in [15], -2.33% (inactive). Further, the max response in assay [16] is -13.6% (inactive); in assay [18] it was 2.64% (inactive). For the same compound, the call in assay [4], in [7] and in [19] was inactive. The activation in assay [20] was -0.0496% (inactive); in assay [13] it was 0.0502% (inactive).

With `CCCCOC(=O)/C=C\C(=O)OCCCC`, the Potency entry in assay [1], in assay [2], in assay [6], in assay [9], in assay [10] and in assay [17] was “inactive” in each case. In addition, the max response in [8] is -15%; in [11], -0.0728%; in assay [12] it was 8.44% (inactive); in assay [15], 14% (inactive); in assay [16] it was -1.23% (inactive); in assay [18] it was 0.138% (inactive). The activation is 0.89% (inactive) in [20] and 0.228% (inactive) in assay [13]. For the same compound, the outcome in [19] was inactive.
